Test results taken from PubChem BioAssay (NCI).
About 79,000 compounds went through this panel and 15% of them were active in at least one assay; those are over-represented in the sample as a whole. Active and inactive are the calls of the source. Cut-off read from the data, not from the text of the source: active = growth inhibition above about 70%; inactive = the rest.

Tests used:
[1] = NCI Yeast Anticancer Drug Screen. Data for the rad50 strain (AID 155);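 note: 0% = growth of vehicle-only cultures of the same strain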; conditions: S. cerevisiae rad50 strain growth inhibition; at 50.0 µM; hits give high values
How it was run: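 Cells are treated with compound, grown, and their growth is then scored against vehicle-only cultures of the same repair-deficient yeast strain.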

[2] = NCI Yeast Anticancer Drug Screen. Data for the mec2-1 strain (AID 157); conditions: S. cerevisiae mec2-1 strain, at 50.0 µM, hits give high values
How it was run: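 Yeast mec2-1 mutant treated with compound. Readout: growth inhibition vs vehicle controls.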

[3] = NCI Yeast Anticancer Drug Screen. Data for the sgs1 mgt1 strain (AID 161);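 note: 0% = growth of cultures given vehicle only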; conditions: S. cerevisiae sgs1 mgt1 strain, at 50.0 µM, hits give high values
How it was run: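 Read-out: growth inhibition vs vehicle controls. Cells: mutant yeast strain deficient in DNA damage repair.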

[4] = NCI Yeast Anticancer Drug Screen. Data for the cln2 rad14 strain (AID 165);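 note: 0% = growth equal to vehicle treated cultures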; conditions: S. cerevisiae cln2 rad14 strain, at 50.0 µM, hits give high values
How it was run: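 cln2 rad14 yeast strain; compound exposure; growth inhibition read vs vehicle controls.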

[5] = NCI Yeast Anticancer Drug Screen. Data for the bub3 strain (AID 167); conditions: S. cerevisiae bub3 mutant strain, at 50.0 µM, hits give high values
How it was run: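 Part of a panel of yeast mutants defective in DNA damage repair or cell cycle regulation. Each strain is grown with compound, and inhibition is calculated relative to solvent-treated cultures.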

[6] = NCI Yeast Anticancer Drug Screen. Data for the mlh1 rad18 strain (AID 175); conditions: S. cerevisiae mlh1 rad18 strain growth inhibition; at 50.0 µM; hits give high values
How it was run: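 Yeast w/ defined DNA-repair lesions; compound exposure; growth vs vehicle controls → % inhibition.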

Measured: growth inhibition

CC(=O)Nc1ccc(OC(=O)Nc2ccc(C)c(NC(=O)Oc3ccc(NC(C)=O)cc3)c2)cc1
inactive: [1] 6.35% | [2] -6.95% | [3] 6.15% | [4] 24.5% | [5] 17.2% | [6] 7.25%

CCCc1[nH]n(-c2cccc([N+](=O)[O-])c2)c(=O)c1N=Nc1ccc(Cl)cc1
inactive: [1] 40.9% | [2] 24.1% | [3] 21.5% | [4] 20.9% | [5] -2.5% | [6] 26.9%

C#CC(CC(C)CC(C)(C)C)N(C)C (stereo not drawn)
inactive: [1] 39% | [2] 22.8% | [3] 16.2% | [4] 17.8% | [5] 3.8% | [6] 31.3%

CC1CC2=C(C1)C(C1(C)C(=O)CC3C(C1=O)C3(C)C)C(C)C2=O (stereo not drawn)
inactive: [1] 2.3% | [2] -24.6% | [3] 5.5% | [4] 3.3% | [5] 4.6% | [6] -44.6%

CN(Cc1cnc2nc(N)nc(N)c2n1)c1ccc(C(=O)NC(CCC(=O)OCc2cc3c(cc2Cl)OCO3)C(=O)OCc2cc3c(cc2Cl)OCO3)cc1 (stereo not drawn)
inactive: [1] 16.9% | [2] 58.3% | [3] 42% | [4] 44.6% | [5] -8.6% | [6] 46.2%

Cc1ccc2ccccc2c1C(=O)c1ccccc1Cc1cccc2ccccc12
inactive: [1] 17.6% | [2] 2.65% | [3] 10.6% | [4] 2.2% | [5] 4.55% | [6] -1.05%

OCC1c2ccccc2C(CO)c2c1ccc1ccccc21 (stereo not drawn)
inactive: [1] -0.3% | [2] -2.3% | [3] -7.1% | [4] 11.1% | [5] -9.15% | [6] 4.45%

NC(Cc1cc(I)c(Oc2ccc(O)c(I)c2)c(I)c1)C(=O)O (stereo not drawn)
inactive: [1] -5.1% | [2] -1.35% | [3] -9.5% | [4] -27.5% | [5] -30.5% | [6] 33.4%

OC1CCCCC1[n+]1ccccc1 (stereo not drawn)
inactive: [1] -7.8% | [2] -0.6% | [3] -7.45% | [4] -24.1% | [5] -7.35% | [6] -0.55%

O=C1C2Cc3ccccc3CN2C(=O)N1CCN1CCCC1 (stereo not drawn)
inactive: [1] -19.1% | [2] -33.7% | [3] -12.1% | [4] 4.3% | [5] -22.6% | [6] 8%

COc1ccc(NC=O)c(C)c1
inactive: [1] -10.5% | [2] -38.8% | [3] -5.35% | [4] -10.3% | [5] 28.6% | [6] -29%

O=C1OCC=C1COC1OC(CO)C(O)C(O)C1O (stereo not drawn)
inactive: [1] -6.35% | [2] 3.55% | [3] -12.8% | [4] 5.05% | [5] -11.9% | [6] -41.7%

C/C(=C\C(N)=O)C(C)(C)C
inactive: [1] 4.15% | [2] -2.25% | [3] 9.35% | [4] 10.3% | [5] 21.9% | [6] -41.1%

CC(=O)NC(NC(C)=O)c1ccccc1
inactive: [1] -16.6% | [2] -8.5% | [3] -5.45% | [4] -8.55% | [5] -26.4% | [6] -20.5%

COC(=O)CNN
inactive: [1] -6.05% | [2] -19.4% | [3] -14.8% | [4] -25.1% | [5] -7.25% | [6] 7.9%

COc1cccc(C(=O)O)c1[N+](=O)[O-]
inactive: [1] -19.1% | [2] -26.6% | [3] -24% | [4] -46.1% | [5] -6.05% | [6] -1%

CCOC(=O)C1=C(C)N(NC(=O)OC)C2(N)N(NC(=O)OC)C(C)=C(C(=O)OCC)C12C#N (stereo not drawn)
inactive: [1] -13.3% | [2] -3.2% | [3] -7.45% | [4] -5.7% | [5] 2.5% | [6] -18.4%

Fc1ccc(N2CSC(=S)N(c3ccc(F)cc3F)C2)c(F)c1
inactive: [1] 8.95% | [2] -5.7% | [3] 31.5% | [4] 6.8% | [5] 28.9% | [6] 18.8%

COc1ccc(C#N)c(-c2ccccc2)c1
inactive: [1] -11.2% | [2] -13.2% | [3] 17.5% | [4] 3.05% | [5] -6.25% | [6] -12.3%

Cc1cc(-c2ccccc2)[nH]c1-c1nccc2ccccc12
inactive: [1] 4.1% | [2] 8% | [3] 0.8% | [4] 24% | [5] -4.5% | [6] 4.7%

O=NC1CC=CC1Cl (stereo not drawn)
inactive: [1] 18.6% | [2] 0.1% | [3] 0.65% | [4] 9.5% | [5] -8.1% | [6] 22.2%

COc1cc(C2C(C(=O)Nc3ccccc3C)=C(C)NC(C)=C2C(=O)Nc2ccccc2C)ccc1O
inactive: [1] -27.1% | [2] -8.45% | [3] -16.6% | [4] -3.15% | [5] -10.8% | [6] -9.95%

Cc1cc(C)c(S(N)(=O)=O)c(C)c1
inactive: [1] -1.2% | [2] -16.6% | [3] -28.2% | [4] -5.4% | [5] -15.1% | [6] -0.8%

O=C(NCCNCCO)N/N=C/c1ccc([N+](=O)[O-])cc1
inactive: [1] -8.75% | [2] -7.35% | [3] -1.4% | [4] 36.6% | [5] 0.3% | [6] -3.65%

CCOC(=O)C(NC(C)=O)C(O)c1ccccc1 (stereo not drawn)
inactive: [1] -8.85% | [2] -16.2% | [3] -2% | [4] -24.6% | [5] -37.4% | [6] -9.95%

COc1ccc(C(=O)C[C@H]2CCC[C@@H](CC(=O)c3ccc(OC)cc3)N2C)cc1
inactive: [1] 14.4% | [2] 5.05% | [3] 5.05% | [4] 12% | [5] 0.25% | [6] 8.1%

COc1nc(Cl)cc2nc(Cl)cn12
inactive: [1] 3.4% | [2] 9.35% | [3] -3.65% | [4] 9.55% | [5] -11.8% | [6] 2.55%

CC(C)(C)OC(=O)Cc1ccc([N+](=O)[O-])cc1
inactive: [1] 2% | [2] -19.6% | [3] -10.7% | [4] -5.85% | [5] -3.05% | [6] -17.7%

CC1CCC2(OC1)OC1CC3C4CCC5CC(O)CCC5(C)C4CC(=O)OC3(C)C1C2C (stereo not drawn)
inactive: [1] -10.8% | [2] -23.6% | [3] -14.8% | [4] -7.35% | [5] -25% | [6] 2.2%

CC1CCN(C(=S)[S-])CC1.CC1CCN(C(=S)[S-])CC1.[Zn]
inactive: [1] 58.9% | [2] 9.05% | [3] 54.2% | [4] 34.2% | [5] 5.85% | [6] 32.9%

N#Cc1cccc(O)c1
inactive: [1] -3.45% | [2] -10.7% | [3] -2.45% | [4] 20.1% | [5] 13.7% | [6] 12%

CC1=CCCC(C)(C)C1/C=C/C(=O)O (stereo not drawn)
inactive: [1] 8.45% | [2] -7.35% | [3] -8.75% | [4] -36.3% | [5] -18.1% | [6] -9.2%

CCCCCCC1=CCCC1=O
inactive: [1] -3.5% | [2] -25.4% | [3] -3.35% | [4] -3.6% | [5] 2.55% | [6] 11.5%

N#Cc1c(C#N)c(-c2ccccc2)n(-c2ccccc2)c1N
inactive: [1] 10.7% | [2] 12% | [3] -29.7% | [4] -12.8% | [5] -11.2% | [6] -22.1%

Cc1ccc(CCCC(N)=O)cc1
inactive: [1] 32.1% | [2] -0.15% | [3] 8.85% | [4] 4.1% | [5] -2.15% | [6] 2.55%

CSc1ccc(NC(=O)N(Cc2ccccc2)c2ccccc2)cc1
inactive: [1] 3.75% | [2] 16.9% | [3] 11.9% | [4] -6.4% | [5] 19.2% | [6] 13.8%

N#CCCCCBr
inactive: [1] 12.4% | [2] 6.95% | [3] -4.2% | [4] -50.7% | [5] 15.6% | [6] 7.5%

C/C(N=NS(=O)(=O)c1ccccc1)=C1\C=CC=CN1O
inactive: [1] -7.9% | [2] -1.5% | [3] -4.55% | [4] 2.5% | [5] 12.9% | [6] -9%
